Screening data deposited in PubChem by National Center for Advancing Translational Sciences (NCATS).
SW480 rereplic: inducers of DNA re-replication in SW480 colon cancer cells | 340,000 compounds, 1.8% hits | SW480 DNA re-replication, Hoechst DNA content imaging, 48 h | Potency, µM (series often up to 46.1 µM), for the others: at the top dose re-replication activation, usual class: activators | AID 624297; note: % of control where 0% means no effect; nearly all actives have a fitted effect of over 55% in size
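Readout is total intensity of Hoechst-stained nuclei, excited at 405 nm and collected at 500-530 nm. Compound treatment lasted 48 hr at 37 C in 5% CO2 before staining.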
KB-V1 MDR tox: KB-V1 MDR subline cytotoxicity; KB-V1 MDR cells viability, CellTiter-Glo, 72 h; Potency, µM (series often up to 46.1 µM), most hits filed as cytotoxic; 400,000 compounds, 3.4% hits; note: % is set by controls: 0 for no effect and ±100 for the full control effect; nearly all actives have a fitted effect of over 60% in size
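Cells of the MDR subline KB-V1 are plated, dosed with compound at multiple concentrations, and incubated 72 h at 37 degrees C; CellTiter-Glo is then added and luminescence read after 10 min.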
ELG1 DNA repair: inhibitors of ELG1-dependent DNA repair in HEK293T cells; AID 504467; Potency, µM (doses to about 46.1 µM), without a hit: at the top dose activity change, negative = inhibition, usual class: inhibitors; HEK293T ELG1-luciferase reporter, luminescence, 16 h; DNA damage induced by 5-fluorouridine; 330,000 compounds, 2.3% hits; note: % is set by controls: 0 for no effect and ±100 for the full control effect; nearly all actives have a fitted effect of over 55% in size
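DMSO vehicle served as the neutral condition. Each well held 2,000 cells given 5-fluorouridine plus compound; after 16 hr at 37 °C/5% CO2, ONE-Glo was added and luciferase measured 30 min later.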
MCF10A rereplic: inducers of DNA re-replication in MCF 10A breast cells; MCF 10A DNA re-replication, Hoechst nuclear intensity, 48 h; Potency, µM (top dose mostly 46.1 µM), without a hit: at the highest dose activity, positive = re-replication, most hits filed as activators; 350,000 compounds, 2.9% hits; AID 624296; note: % of control where 0% means no effect; nearly all actives have a fitted effect of over 50% in size
KB-3-1 tox: kills parental KB-3-1 adenocarcinoma cells. Potency, µM (doses to about 46.1 µM), hits mostly cytotoxic. KB-3-1 viability, CellTiter-Glo ATP luminescence, 72 h. AID 1347075. 400,000 compounds, 1.4% hits; note: % is set by controls: 0 for no effect and ±100 for the full control effect; nearly all actives have a fitted effect of over 60% in size
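Screening of KB-3-1 cells (DMEM, 10% FBS, phenol-red free) ran from lowest to highest compound concentration; after 72 h at 37 °C viability was read luminescently and curves fitted.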
Starred values were filed as active, the others as inactive; i = inactive; u = inconclusive; x = no result given; [ ] = dose if it differs, or a comment. This is a sample that favours compounds with a hit; in the whole collection about 8.2% have one here. Calls come from the whole dose curve; as a rule, active = well fitted curve in the direction sought with a large enough effect; inconclusive = small, poorly fitted or top-dose-only effect, or another doubt; inactive = no such curve, though single readings can be large; an effect the other way counts as inactive or inconclusive. Potency is the fitted concentration of half-maximal effect.

SMILES	SW480 rereplic	KB-V1 MDR tox	ELG1 DNA repair	MCF10A rereplic	KB-3-1 tox
CC(C)c1ccc(NC(=S)NC2CCN(Cc3ccccc3)CC2)cc1	u	21µM*	-5%	28%	u
CCOc1ccc(CN(C)CC(=O)Nc2ccc3c(c2)CCC3)cc1OC	-33%	i	16µM*	-2%[9.22 µM]	i
CC(C)(C)c1ccc(NC(=O)NC2CCCc3ccccc32)cc1 (stereo unspecified)	u	21µM*	-11%	u	u
COc1ccc(CC(=O)NCCc2csc3nc(-c4ccccc4F)nn23)cc1	x	i	x	x	i
Cc1ccc2nc(-c3ccc(SCC(=O)Nc4nnc(C)s4)nc3)[nH]c2c1	u	i	u	18µM*	i
Cc1c(C(=O)Nc2ccc(C(C)C)cc2)sc2nc[nH]c(=O)c12	x	i	x	x	i
Cc1ccc(Cl)cc1N1CCN(C(=O)CSc2cc(=O)n(C)c3ccccc23)CC1	x	i	x	x	i
COC(=O)[C@@]12C[C@@H](CC(=O)NCc3ccc(C)o3)C(=O)N(Cc3ccccc3)C1=CCC(C)(C)C2	x	18µM*	x	x	i
O=C(Nc1ccc(S(=O)(=O)Nc2ccc(F)cc2)cc1)c1ccc(CN2CCOCC2)cc1	u	u	u	u	3.7µM*
O=C1C=C(Nc2ccccc2O)c2ccccc2C1=O	6.5µM*	21µM*	u	u	18µM*
O=c1[nH]c2cc([N+](=O)[O-])cc(Cl)c2c2ccccc12	x	12µM*	x	x	i
COC1=CC(=O)OC(c2cccc([N+](=O)[O-])c2)C1 (stereo unspecified)	x	i	x	x	i
Cc1sc(NC(=O)Cn2cnnn2)nc1-c1ccc(Cl)cc1	5%	i	-15%	-2%	i
COc1ccccc1CNC(=O)c1cnn2c(C(F)F)cc(C)nc12	-2%	i	23µM*	14%	i
COc1ccc(NC(=O)c2cc(C3CC3)nc3c2c(C)nn3-c2ccccc2)c(OC)c1	x	i	x	x	i
NC(COCc1ccccc1)c1csc(Nc2ccc(C(=O)c3ccccc3)cc2)n1 (stereo unspecified)	x	i	x	x	i
COc1ccc(C2CC(c3ccc([N+](=O)[O-])cc3)=NN2C(=O)c2ccccc2)cc1OC (stereo unspecified)	1%	i	u	-11%	i
Cc1ccc(NC(=O)[C@H](NC(=O)[C@@H]2Cc3ccccc3CN2)c2ccccc2)cc1C	-3%	i	u	26µM*	i
O=C(Nc1ccc(-c2csc(Nc3cccc(C(F)(F)F)c3)n2)cc1)c1cc([N+](=O)[O-])cc(C(F)(F)F)c1	-17%	u	u	-30%	u
S=c1[nH]nc(C(c2ccccc2)C2CCCCC2)o1 (stereo unspecified)	-11%	i	0%	-4%	i
CC(C(=O)NC1CCCC1)N1CCN(Cc2ccccc2)CC1 (stereo unspecified)	0%	i	-9%	0%	i
Cc1cc(C)n2c(SC/C(O)=C(\C#N)c3nc4ccccc4[nH]3)nnc2n1	u	i	11%	2%	i
O=C1c2ccccc2C(=O)N1CCc1csc(-c2cccc(F)c2)n1	1%	16µM*	-2%	u	i
CCC(=O)N(C)C[C@@H]1Oc2ncc(Br)cc2C(=O)N([C@@H](C)CO)C[C@H]1C	x	i	x	x	i
O=C(O)c1cccc(NS(=O)(=O)c2ccc(Cl)c(C(=O)Nc3cccc([N+](=O)[O-])c3)c2)c1	-1%	i	x	5%	i
SMILES	SW480 rereplic	KB-V1 MDR tox	ELG1 DNA repair	MCF10A rereplic	KB-3-1 tox
CCOC(=O)c1c(C)[nH]c(C)c1S(=O)(=O)N1CCC(C(=O)Nc2ccc(F)cc2F)CC1	x	i	x	x	i
Cc1cccnc1Nc1nc(-c2ccccn2)cs1	u	4.1µM*	u	9.2µM*	1.5µM*
CCOC(=O)c1c(C)n(C)c2ccc(OC)c(NC(=O)CCN3CCSCC3)c12	2%	13µM*	-11%	13%	i
CCc1cccc(C)c1NC(=O)C1CC(=O)N(C2CCCC2)C1 (stereo unspecified)	20%	i	-1%	-1%	i
Fc1ccc(CNC(=S)Nc2cccc(C(F)(F)F)c2)cc1	0%	21µM*	u	23%	u
Cc1sc(NC(=O)CN(C(=O)c2ccccc2F)C2CCCC2)c(C(N)=O)c1C	2%	u	16µM*	0%	i
Cc1ccc(S(=O)(=O)N(CC(=O)NC2CCCCCC2)c2ccccc2F)cc1	-7%	i	5%	12%	i
Cc1noc(C)c1CSc1nc2ccccc2nc1NS(=O)(=O)c1ccc(Cl)cc1	2%	u	13µM*	2.6µM*	u
O=C(COC(=O)c1cccc(O)c1)Nc1ccc(N2CCOCC2)cc1	-6%	i	0%	-5%	i
COc1ccc(Nc2nc(-c3ccc(C)cc3)nc3ccccc23)c(OC)c1	x	i	x	x	i
COc1cccc(C(=O)Nc2ccc(-c3nc4ccccc4[nH]3)cc2)c1	x	i	x	x	i
CCOC(=O)c1c(C)n(C)c2ccc(OC)c(NC(=O)CN3CCC(C(=O)OCC)CC3)c12	-20%	u	u	-3%	i
COC(=O)C1C(=O)C2=C(CC1C)NC(C)=C(C(=O)OCCOc1ccccc1)C2c1ccc(C)o1 (stereo unspecified)	10%	i	23µM*	-3%	i
CCCN1CCC(=NNc2ccc(S(N)(=O)=O)cc2[N+](=O)[O-])CC1	-17%	i	8%	-3%	i
CCOC(=O)C1=C(OCc2ccc(Cl)cc2)C2C=C(C)C=CC2N=C1 (stereo unspecified)	-8%	i	16µM*	11%	i
Clc1cccc(Cc2c(C3CCCCC3)nc3c4ccccc4ccn23)c1	x	i	x	x	i
CCCCN(Cc1cc2ccccc2[nH]c1=O)S(C)(=O)=O	10µM*	u	6%	-1%	i
Cc1ccc(/C=C/C(=O)Nc2cccc([S+](=O)([O-])Nc3ccccc3F)c2)cc1	x	u	x	x	i
COc1ccncc1-c1ccc(C2=CC(=O)CC(C)(C)C2=O)cc1	x	i	x	x	i
Cc1cc(C)c(S(C)(=O)=O)c(Oc2ccc(C(C)(C)C)cc2)n1	-38%	16µM*	-11%	20%	i
CN1C(=O)/C(=C/c2ccccc2Cl)Sc2ccc(C(=O)N3CCCC3)cc21	-8%	i	u	18µM*	i
N#Cc1nc(COc2ccccc2Cl)oc1NCCc1ccccc1	x	i	x	x	i
Cc1cccc(C)c1N1C(=O)c2ccccc2NC(=O)C1C(=O)Nc1ccc(N2CCOCC2)cc1 (stereo unspecified)	x	i	x	x	i
